These results are taken from ChEMBL document CHEMBL4649997, “Data for probe TP-472” (2021).

Assay [1] concerns the target Bromodomain-containing protein 4 (Homo sapiens) (UniProt O60885). As to conditions: Compound concentration 10.0 uM, Protein concentration 2.0 uM.
The target of assay [2] is T1, Transcription intermediary factor 1-alpha (Homo sapiens) (UniProt O15164).
T1 sequence (whole entry): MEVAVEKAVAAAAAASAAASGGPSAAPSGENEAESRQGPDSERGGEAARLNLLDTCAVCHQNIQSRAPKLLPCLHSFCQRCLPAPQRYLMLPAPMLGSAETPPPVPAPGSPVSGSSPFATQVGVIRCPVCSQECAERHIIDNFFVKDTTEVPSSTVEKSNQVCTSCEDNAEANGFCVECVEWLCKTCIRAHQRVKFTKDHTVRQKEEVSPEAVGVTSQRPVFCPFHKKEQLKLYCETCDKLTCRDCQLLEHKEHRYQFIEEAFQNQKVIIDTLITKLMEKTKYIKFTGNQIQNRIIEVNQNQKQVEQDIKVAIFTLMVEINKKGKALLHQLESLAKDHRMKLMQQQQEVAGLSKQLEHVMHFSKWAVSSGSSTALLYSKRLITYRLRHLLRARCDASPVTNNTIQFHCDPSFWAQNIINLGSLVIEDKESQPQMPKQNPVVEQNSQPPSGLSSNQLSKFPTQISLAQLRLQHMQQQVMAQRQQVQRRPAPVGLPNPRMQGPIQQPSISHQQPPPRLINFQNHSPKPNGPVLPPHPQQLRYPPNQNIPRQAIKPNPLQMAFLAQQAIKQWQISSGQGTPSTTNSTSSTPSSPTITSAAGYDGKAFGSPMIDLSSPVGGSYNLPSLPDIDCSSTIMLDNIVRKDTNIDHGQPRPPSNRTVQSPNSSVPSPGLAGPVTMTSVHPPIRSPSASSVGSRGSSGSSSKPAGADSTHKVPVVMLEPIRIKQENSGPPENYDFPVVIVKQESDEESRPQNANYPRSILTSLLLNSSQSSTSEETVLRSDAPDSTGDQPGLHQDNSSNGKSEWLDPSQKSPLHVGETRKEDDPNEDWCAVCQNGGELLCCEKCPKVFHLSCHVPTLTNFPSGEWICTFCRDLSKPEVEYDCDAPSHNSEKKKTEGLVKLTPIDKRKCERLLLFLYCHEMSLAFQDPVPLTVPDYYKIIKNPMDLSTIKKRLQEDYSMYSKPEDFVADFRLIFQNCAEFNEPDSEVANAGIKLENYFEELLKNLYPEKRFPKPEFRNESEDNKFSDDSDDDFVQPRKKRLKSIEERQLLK
As to conditions: Compound concentration 10.0 uM, Protein concentration 2.0 uM.

In the case of `CC(=O)c1cc(-c2cc(C(=O)NC3CC3)ccc2C)c2ncccn12`, the ΔTm in assay [1] was found to be 0.28 °C; in assay [2], 0.37 °C.

What is called ΔTm is the shift of the melting midpoint relative to a reference.
